Gal4-VP16 FLuc = Gal4-VP16 reporter inhibition counter-screen; Drosophila S2 Gal4-VP16 UAS-luciferase, luminescence, 20 h; AID 2546; Potency, µM (highest dose often 53.6 µM), actives largely listed as inhibitors; 310,000 tested, 3.5% active;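 note: Gal4-VP16 expression switched on by copper sulfate through the metallothionein promoter; nearly all actives have a fitted effect of over 50% in size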
Sfp PPTase inh = blocks B. subtilis Sfp PPTase activity. Q9F4F7. 310,000 tested, 3.5% active. Biochemical Sfp PPTase activity, qHTS. Potency, µM, hits mostly inhibitors;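 note: the enzyme is Sfp with the accession as filed and its product quenches rhodamine fluorescence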
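Step 1, compound plus 15 nM Sfp-PPTase, 15 min, room temperature. Step 2, add rhodamine-CoA (5 uM) and BHQ-2-YbbR (12.5 uM). Step 3, read 525/598 nm fluorescence at 0 and 30 min.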
Epigenetic reg = derepresses silenced GFP reporter in murine cells; Potency, µM (doses to about 53.9 µM), most hits filed as activators; murine LDR cells, GFP reporter derepression, 30 h; 280,000 tested, 0.2% active; note: nearly all actives have a fitted effect of over 60% in size
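Reporter derepression read as number of fluorescent GFP-positive objects, 20-120 um in size, counted by laser-scanning cytometer. Mouse LDR line with an epigenetically silenced CMV-GFP locus; compound incubation 30 h, 37 C.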
ClpP mod = qHTS Assay for Activators of ClpP. 340,000 tested, 1.9% active. Potency, µM (series often up to 57.5 µM). ATP-dependent Clp protease proteolytic subunit (Bacillus subtilis (strain 168)), P80244. purified B. subtilis ClpP, FRET peptide cleavage, 20 min; active = well fitted falling curve with a large enough effect; inconclusive = small, poorly fitted or top-dose-only effect; inactive = no such curve, though single readings can be large or run the other way; note: the source files actives as falling curves though it sought activators and does not explain the sign; nearly all actives have a fitted effect of over 65% in size
Target sequence (P80244 whole entry, looked up): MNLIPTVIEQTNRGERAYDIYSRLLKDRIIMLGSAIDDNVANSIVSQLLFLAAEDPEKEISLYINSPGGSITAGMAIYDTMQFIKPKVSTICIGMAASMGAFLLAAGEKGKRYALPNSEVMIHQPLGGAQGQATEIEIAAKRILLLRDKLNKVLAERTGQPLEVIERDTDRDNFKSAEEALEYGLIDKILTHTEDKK
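Purified B. subtilis ClpP, 10 microg/mL final in Tris/HCl pH8 with KCl, BSA, glycerol and Tween-20, cleaved an Abz/nitrotyrosine-quenched decapeptide. Fluorescence (ex 320, em 430) was read at 0 and 20 min at room temperature. Delta was normalized to 5.8 microM ADEP and DMSO/no-enzyme controls.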
PINK1 expr mod = changes PINK1 expression; PINK1 immunofluorescence, high-content cytometry, 24 h; Potency, µM (series often up to 76.6 µM), actives largely listed as activators; 410,000 tested, 0.2% active; active = well fitted activation curve with a large enough effect; inconclusive = small, poorly fitted or top-dose-only effect; cell line not stated here; note: nearly all actives have a fitted effect of over 65% in size
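Readout is PINK1 immunofluorescence, quantified alongside mitochondrial, cell and nuclear markers by laser-scanning microplate cytometry. Cells from a stable line were exposed to compound titrations (5 concentrations) for 24 hours, with CCCP controls.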
RORg inh = ROR gamma (mouse) transcription inhibition | P51450 | Drosophila S2 Gal4-RORgamma UAS-luciferase reporter, 20 h | Potency, µM (series often up to 53.6 µM), actives largely listed as inhibitors | 310,000 tested, 5.4% active | AID 2551; note: nearly all actives have a fitted effect of over 60% in size
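Stable Schneider cell line, Gal4 DNA-binding domain fused to ROR gamma, UAS-luciferase. Cmpd 1 hr RT → CuSO4 700 uM final → 20 hr RT → luciferase reagent 10 min → luminescence.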
Large screens that a line does not name were inactive. The list is not random: actives were taken first. Their share in the collection is about 8.1%. Unless noted, calls come from the whole dose curve; as a rule, active = well fitted curve in the direction sought with a large enough effect; inconclusive = small, poorly fitted or top-dose-only effect, or another doubt; inactive = no such curve, though single readings can be large; an effect the other way counts as inactive or inconclusive.

CN(C)c1ccnc(C(=O)O)c1	Sfp PPTase inh 56µM (no result: ClpP mod)
COCCOC(=O)c1[nH]c2c(c1C)C(=O)CC(c1ccco1)C2 (stereo not drawn)	none
CN1CCCc2ccccc21	none (no result: Gal4-VP16 FLuc, Sfp PPTase inh, Epigenetic reg, RORg inh)
O=C(O)/C=C/c1ccc(S(=O)(=O)Nc2ccc(OCc3ccccc3)cc2)cc1	none
COC(=O)c1ccc(C2c3c(oc4ccccc4c3=O)C(=O)N2c2nc(C)c(C(=O)OC)s2)cc1 (stereo not drawn)	none (no result: Gal4-VP16 FLuc, Sfp PPTase inh, RORg inh)
N#Cc1c(N)nc2c(c1-c1cccs1)CCCC2	none
COc1ccc(C(=O)NCCn2cc(SCC(=O)Nc3ccc4c(c3)OCCO4)c3ccccc32)cc1	none (no result: Gal4-VP16 FLuc, Sfp PPTase inh, RORg inh)
COc1cccc(/C=C2\SC(=S)N(CCCC(=O)N(CCO)c3ccccc3)C2=O)c1	Gal4-VP16 FLuc 2.5µM, RORg inh 7.1µM (no result: Epigenetic reg)
S=c1[nH]nc(-c2cc3ccccc3o2)n1Cc1ccccc1	Gal4-VP16 FLuc 1.8µM, ClpP mod 3.2µM, RORg inh 0.63µM
COC(=O)c1cc(-c2ccc(C)cc2)c2c(=O)n(C)c(=O)n(C)c2n1	ClpP mod inconclusive (no result: Gal4-VP16 FLuc, Sfp PPTase inh, RORg inh)
COc1ccc2c(c1)nc(SCC(=O)C(C)(C)C)n2C	Sfp PPTase inh 56µM
COc1ccc(NC(=O)c2c(-c3ccc(C)cc3)nnc3ccccc23)c(OC)c1	none (no result: Gal4-VP16 FLuc, Sfp PPTase inh, RORg inh)
COc1ccccc1/C=C1\SC(=O)N(CCC(=O)NCCCn2ccnc2)C1=O	none (no result: Epigenetic reg)
COc1cccc(C2=CC(c3cccc(OC)c3OC(F)F)n3nnnc3N2)c1 (stereo not drawn)	none
CC(=O)Nc1ccc(S(=O)(=O)NC2(C(F)(F)F)C(=O)Nc3c2c(=O)[nH]c(=O)n3-c2ccc(C)cc2)cc1 (stereo not drawn)	none (no result: Gal4-VP16 FLuc, Sfp PPTase inh, RORg inh)
CC(=O)C1=C(c2ccc(F)cc2)N(C(C)=O)n2c(nnc2C2CCCCC2)S1	none (no result: Gal4-VP16 FLuc, Sfp PPTase inh, RORg inh)
Cc1cc(NC(=O)c2ccc3c(c2)OCCO3)no1	Gal4-VP16 FLuc 7.08µM, RORg inh 10µM
Cc1ccc2nc(C)c(CN3CCN(c4ccc([N+](=O)[O-])cc4Cl)CC3)n2c1	Gal4-VP16 FLuc 7.1µM, RORg inh 14µM (no result: Epigenetic reg, ClpP mod, PINK1 expr mod)
CCOC(=O)/C(C)=N/NC(=O)c1ccc([N+](=O)[O-])cc1	none (no result: ClpP mod)
O=[N+]([O-])c1cc(C(F)(F)F)cc([N+](=O)[O-])c1Sc1n[nH]c(C(F)(F)F)n1	Gal4-VP16 FLuc inconclusive, Sfp PPTase inh 56µM, Epigenetic reg inconclusive, RORg inh inconclusive (no result: ClpP mod)
COc1ccc(C(=O)/C(C#N)=N/Nc2ccc([N+](=O)[O-])cc2)cc1	Gal4-VP16 FLuc 3.5µM, PINK1 expr mod 4.5µM, RORg inh 5.6µM
CCc1cc(-c2n[nH]c(=S)n2CC)cs1	Gal4-VP16 FLuc 10µM, RORg inh inconclusive
Cn1nc(C(=O)Nc2nc(-c3ccccn3)cs2)c2ccccc2c1=O	PINK1 expr mod inconclusive (no result: Gal4-VP16 FLuc, Sfp PPTase inh, Epigenetic reg, RORg inh)
COc1ccc(S(=O)(=O)N2CCN(C(=O)COc3ccc4c(C)cc(=O)oc4c3)CC2)cc1	ClpP mod 22µM
O=[N+]([O-])c1cc(Br)c(O)c(/C=N/Nc2nnnn2-c2cccc3ccccc23)c1	Gal4-VP16 FLuc 6.3µM, RORg inh 3.2µM
Cc1cc(C)cc(NC(=O)C2CC23CCN(Cc2ccc4ncccc4c2)CC3)c1 (stereo not drawn)	none (no result: Gal4-VP16 FLuc, Sfp PPTase inh, Epigenetic reg, ClpP mod, RORg inh)
Nc1c(Cl)cc(Cl)cc1C(=O)OCC(=O)N1CCCC1	ClpP mod 22.4µM
CC1S/C(=N/N=C2CCC(C(C)(C)C)CC2)NC1=O (stereo not drawn)	Gal4-VP16 FLuc 5µM, RORg inh 2.5µM
C/C(=N\Nc1nc2ccccc2s1)c1cccs1	Gal4-VP16 FLuc 3.55µM, RORg inh 0.708µM (no result: ClpP mod)
Cc1cccc(CNC(=O)c2ccc3nc(-c4ccccc4)c(-c4ccccc4)nc3c2)c1	ClpP mod inconclusive (no result: Gal4-VP16 FLuc, Sfp PPTase inh, RORg inh)
CC1=NN(c2ccccc2)C(=O)/C1=C\c1sccc1C	RORg inh inconclusive (no result: ClpP mod)
CCC(C)NCCOc1cc(C)cc(C)c1C (stereo not drawn)	Sfp PPTase inh 56µM (no result: ClpP mod)
Cc1cccc(-c2noc(-c3ccc(NCc4cccnc4)c([N+](=O)[O-])c3)n2)c1	none (no result: Gal4-VP16 FLuc, Sfp PPTase inh, RORg inh)
CCNc1nc(NCC)nc(N/N=C/c2ccccc2)n1	RORg inh 14.1µM (no result: Epigenetic reg)
CC1CCCCN1C(=O)CSc1nc(C2CC2)nc2c1cnn2-c1ccccc1 (stereo not drawn)	Sfp PPTase inh 20µM (no result: PINK1 expr mod)
COc1cccc(-c2c(C(=O)N/N=C/c3ccoc3)nnn2-c2nonc2N)c1	Gal4-VP16 FLuc inconclusive, RORg inh 13µM (no result: Epigenetic reg, ClpP mod)
COC(=O)c1cc2oc3ccccc3c2n1Cc1ccc(Cl)cc1	none (no result: Gal4-VP16 FLuc, Sfp PPTase inh, RORg inh)
COc1ccc(NS(=O)(=O)c2ccc(-c3coc(C)n3)cc2)cc1	RORg inh inconclusive (no result: Epigenetic reg)

Assay outcomes deposited in PubChem BioAssay by National Center for Advancing Translational Sciences (NCATS).
